Compound activity: PubChem, National Center for Advancing Translational Sciences (NCATS)
The list is not random: actives were taken first. Their share in the collection is about 4.6%.
TRHR ag = TRH receptor (human) agonism | TRHR cells, calcium flux fluo-8, FDSS agonist mode | AID 493084 | P34981 | activation, % at 2 µM | 0.18% of 360,000 active; further: 0% is about no effect
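TRHR-expressing cells loaded with fluo-8 calcium dye; 23 nL library compound pin-transferred, kinetic FDSS fluorescence (Ex 480/Em 530) recorded about 180 s for agonist-induced calcium release, before a 10 nM TRH EC20 addition for potentiator mode.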
D1 antag = human D1 dopamine receptor antagonism | HEK293 TREx D1 cells, calcium flux, dopamine EC80; stronger effect = lower value | activity change, negative = inhibition, % at 10 µM | 3.2% of 360,000 active | AID 504652; in the data active means activity change below about -30%; further: on the % scale 0 is the no-effect control and ±100 the full control effect
Target sequence (P21728 whole entry, looked up): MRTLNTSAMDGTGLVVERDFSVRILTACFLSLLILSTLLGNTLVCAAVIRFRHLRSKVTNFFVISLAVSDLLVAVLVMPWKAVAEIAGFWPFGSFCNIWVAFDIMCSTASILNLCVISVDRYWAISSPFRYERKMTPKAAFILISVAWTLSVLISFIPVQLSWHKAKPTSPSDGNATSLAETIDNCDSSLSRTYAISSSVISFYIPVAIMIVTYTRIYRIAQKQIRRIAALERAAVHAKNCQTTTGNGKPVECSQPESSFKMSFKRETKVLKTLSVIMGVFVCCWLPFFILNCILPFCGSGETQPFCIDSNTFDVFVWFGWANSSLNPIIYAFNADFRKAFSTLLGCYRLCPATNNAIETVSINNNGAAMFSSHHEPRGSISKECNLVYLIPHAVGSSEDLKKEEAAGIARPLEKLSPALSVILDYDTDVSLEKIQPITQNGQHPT
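Inducible Hek293 Trex D1 cells (tetracycline, overnight, 30 C). Calcium dye 30–90 min RT. Antagonist mode: EC80 dopamine added after 180 s compound read.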
D1 PAM = enhances dopamine response at the human D1 receptor; P21728; 0.036% of 360,000 active; AID 504651; HEK293 TREx D1 cells, calcium flux, dopamine EC20 potentiation; potentiation, % at 10 µM; in the data active means potentiation above about 30%; further: 0% is about no effect
TRHR enhancer = allosteric enhancers of human TRH receptor. 0.66% of 360,000 active. TRHR cells, fluo-8 calcium fluorescence, EC20 TRH enhancement. enhancement, % at 2 µM. P34981; in the data active means enhancement above about 30%; further: 0% is about no effect
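Enhancer read-out: after compound pinning and an initial kinetic agonist-mode read, an EC20 of TRH (10 nM final) was injected and fluo-8 calcium signal (Ex 480/Em 530) followed at 1 s/cycle for 100 cycles in TRHR-expressing cells.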
D1 agonist = activates the human D1 dopamine receptor | HEK293 T-REx D1 cells, calcium flux, agonist mode | activation, % at 2 µM | 1% of 360,000 active | AID 504660; further: 0% is about no effect
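Agonism was scored from calcium flux recorded over 180 s (1 read/s) after pintool compound addition, following a 10-cycle baseline. Cells were inducible force-coupled HEK293 TREx D1, plated overnight at 30 C and loaded with no-wash calcium dye.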
Numbers without * were called inactive; nt = no result shown; ! = not confirmed by another sample. Unless noted, no stated cut-off is given here; in the data, active means activation above about 30%; inactive means the rest.

SMILES | TRHR ag | D1 antag | D1 PAM | TRHR enhancer | D1 agonist
Cc1cccc(-c2noc(-c3ccc(NCc4cccnc4)c([N+](=O)[O-])c3)n2)c1 | 0 | 7 | 3 | -1 | 8
COc1ccc(C(=O)OCCCN(C)C)cc1OC | 0 | -3 | 1 | 1 | 3
Cc1ccc(NS(=O)(=O)c2ccc(C(=O)NCc3ccccn3)cc2)cc1 | 6 | -30 | -8 | -1 | 40*
O=Cc1c(NCc2cccc(F)c2)c2ccccc2[nH]c1=O | 0 | -24 | -1 | -2 | 4
Cc1ccc(NC(=O)C2CCN(S(=O)(=O)c3ccc4c(c3)OCCCO4)CC2)nc1 | 0 | -33* | -7 | -2 | 2
CC(C)CCNC(=O)c1ccc2c(c1)NC(=O)C(CS(=O)(=O)Cc1cccc(Br)c1)N2 (stereo unspecified) | -2 | -42* | -10 | 0 | 5
CC(C)(C)OC(=O)N1CCC(c2c(C(=O)NCCN3CCOCC3)cnn2-c2ccc(F)cc2F)CC1 | 0 | 17 | 2 | 11 | 0
CCCCNC(=O)c1onc(CSc2ccc(C)c(C)c2)c1C(=O)O | 0 | -32* | -1 | 3 | 1
CC(=O)N1CCN(C(=O)c2cc(S(=O)(=O)Nc3ccc(S(C)(=O)=O)cc3)ccc2Cl)CC1 | -1 | 11 | -1 | 1 | 2
Cc1ccccc1C(=O)N/N=C/c1cccc2ccccc12 | 0 | -89* | 5 | 4 | 0
Cc1ccccc1CS(=O)(=O)c1cn(CC(=O)N2CCC(C)CC2)c2ccccc12 | 1 | -65* | -5 | -10 | 1
COc1ccccc1NC(=O)c1nc(S(=O)(=O)Cc2ccccc2)ncc1Cl | -1 | -38* | -8 | -10 | 4
CCC(Sc1nc2c(sc3ccccc32)c(=O)n1CCc1ccc(OC)c(OC)c1)C(=O)N(CC)CC (stereo unspecified) | 0 | 1 | 0 | -5 | 4
Cn1nnnc1SCCCNCc1ccc(-c2ccc(Br)cc2)o1 | 1 | -21 | 0 | 2 | 41*
CC(C)c1cccc(C(C)C)c1NS(=O)(=O)c1cccs1 | -2 | -31* | 1 | 0 | 5
Cc1ccc(NC(=O)Cn2c(=O)n(Cc3ccc4c(c3)OCO4)c(=O)c3ccc(C(=O)NC4CCCCC4)cc32)cc1 | 1 | 1 | 0 | -1 | 5
O=C(NCc1cccs1)c1cc(-c2ccc(O)cc2)on1 | -1 | 9 | -2 | 9 | 50*
O=C1c2cccc3c(N4CCCCC4)ccc(c23)C(=O)N1c1ccc(O)cc1 | 134* | 20 | -3 | -6 | 359*
COc1ccc(CCNC(=O)C2CC(c3ccc([N+](=O)[O-])cc3)=NO2)cc1 (stereo unspecified) | 0 | -3 | -5 | 0 | 7
COc1ccc2[nH]cc(C(O)CN3CCN(c4ccccc4)CC3)c2c1 (stereo unspecified) | 3 | -1 | -2 | -4 | 6
CN(C)c1ccc(CNc2nc(-c3ccccc3)nn2S(C)(=O)=O)cc1 | 0 | 9 | -1 | 2 | -1
Cc1ccc(-c2c(CN3CCN(c4cc(Cl)ccc4C)CC3)csc2C)cc1 | 0 | 2 | -1 | -3 | 1
CCCCc1cc(O)c(CCCC)c(O)c1 | 18 | -8 | -11 | -23 | 102*
O=C(c1cc(-c2ccc(Cl)c(Cl)c2)on1)N1CCN(c2ccccc2)CC1 | 0 | -31* | -7 | -5 | 6
CCOC(=O)C1=C(C)NC(=O)NC1c1ccc(N(C)C)cc1 (stereo unspecified) | 0 | -31* | -9 | 1 | 1
SMILES | TRHR ag | D1 antag | D1 PAM | TRHR enhancer | D1 agonist
Cc1cc(S(=O)(=O)N2CCN(Cc3noc(CCC(=O)N4CCCCC4)n3)CC2)ccc1F | 0 | 12 | -2 | 5 | 6
COc1cccc(C(c2nnnn2CC2CCCO2)N2CCN(C(=O)c3ccco3)CC2)c1OC (stereo unspecified) | 0 | -38* | -1 | 2 | 6
CCOc1cc(N(CC)CC)ccc1/C=C(/C#N)c1nc2ccccc2[nH]1 | 41* | 5 | 5 | 12 | 57*
CC(NC(=O)Nc1ccc(F)cc1)C(c1cccs1)N1CCCC1 (stereo unspecified) | 1 | 7 | -10 | -2 | 72*
CC1CCN(c2ccc(S(=O)(=O)N3CCC(C)CC3)cc2N)CC1 | 0 | 4 | 0 | -3 | 7
CCc1ccc(NC(=O)CN2C(=O)C(c3ccc(F)cc3)=NC2(C)C)cc1 | -1 | -5 | 7 | 11 | -3
Cc1ccc(N(CC(=O)Nc2cc(C)ccc2C)S(C)(=O)=O)cc1 | 0 | -38* | 1 | -3 | 3
Cc1cccc(S(=O)(=O)N2CCN(S(=O)(=O)c3ccc4c(c3)OCCO4)CC2)c1 | 1 | -4 | 2 | 2 | 5
CNC(=O)c1ccc2c(c1)nnn2C | 1 | -87* | -8 | -17 | 1
O=C(Nc1ccc(S(=O)(=O)N2CCOCC2)cc1)c1ccc(S(=O)(=O)N2CCOCC2)cc1 | 1 | 2 | 0 | 8 | 2
CCOC(=O)C1(Nc2nccs2)Sc2ccccc2NC1=O (stereo unspecified) | -1 | -34* | -6 | -9 | 5
COC(=O)c1ccc(OCC2c3cc(OC)c(OC)cc3CCN2C(=O)C(C)C)cc1 (stereo unspecified) | 0 | 4 | 0 | 8 | -1
CCCCNc1nc(Oc2ccc(=O)n(-c3ccccc3)n2)nc(N(C)C)n1 | -2 | 10 | 0 | 3 | -1
CCc1cccc(NC(=O)CSc2nncn3c2cc2sccc23)c1 | 0 | 8 | -1 | -5 | 1
CCc1ccc(C(=O)NC(=S)NCc2cccnc2)cc1 | -2 | -35* | -9 | -3 | 3
CC(=O)Nc1ccc(S(=O)(=O)Nc2cccc(-c3ccc(N4CCC(C)CC4)nn3)c2)cc1 | 0 | 14 | -2 | 6 | 1
Cc1nn(C)c(Cl)c1CN1CCCC(CO)(Cc2cccc(Cl)c2)C1 (stereo unspecified) | -3 | -33* | -4 | 7 | 11
NC1=NC[C@H](Cc2ccccc2)N1CCc1cccc(F)c1 | 0 | -37* | -3 | 3 | 1
CC1CCN(CCOc2ccc(OCc3ccccc3)cc2)CC1 | 2 | -41* | -7 | 0 | 33*
O=C(CCN1CCN(c2ccccc2)CC1)N/N=C/c1ccc([N+](=O)[O-])o1 | 0 | -43* | -8 | 3 | -4
O=C(O)/C=C\C(=O)Nc1ccc(N2CCN(c3ccc(F)cc3)CC2)cc1 | -1 | 12 | -4 | -2 | 0
Cc1ccc(C(=O)N(Cc2ccc(N(C)C)cc2)CC2CCCO2)cc1 (stereo unspecified) | -1 | -15 | 1 | 0 | -2
CC(=O)Nc1ccc(OCC(=O)N(CC(C)C)C2CCS(=O)(=O)C2)cc1 (stereo unspecified) | 1 | 4 | 1 | 6 | 3
CCCCCCc1cc2cc(S(=O)(=O)c3ccc(F)c(Cl)c3)c(=O)oc2cc1O | 25 | -10 | -5 | -5 | 51*
